PubChem BioAssay (EPA / NIEHS)
The source made the active and inactive calls. The calls were made as follows: active = hit-call score of the fitted dose curve at least 0.9, where 1 is the maximum; inactive = score below 0.9.

Tests used:
[1] = ATG_GRE_CIS: Attagene CIS-FACTORIAL HepG2 Assay for human Glucocorticoid Response Elements (GRE) (AID 2282947); details: HepG2 GRE cis-reporter, Attagene multiplex mRNA; actives raise or lower the signal
Method in brief: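 Transiently transfected HepG2 cells carrying GRE cis-reporter units (endogenous TF activity) dosed 24 h; reporter mRNA quantified by RT-PCR, 6-FAM labelling, HpaI digestion and capillary electrophoresis. Bidirectional fit versus DMSO baseline.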

[2] = ATG_ISRE_CIS: Attagene CIS-FACTORIAL HepG2 Assay for human Interferon Regulatory Factor 1 (IRF1) binding to an Interferon-Stimulated Response Element (ISRE) (AID 2282948); details: HepG2 ISRE cis-reporter (Attagene), mRNA transcription readout; actives raise or lower the signal
Method in brief: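 Cell-based cis-reporter assay; HepG2; 24 h exposure; reporter mRNA by RT-PCR plus capillary electrophoresis fluorescence; activity in either direction scored relative to DMSO.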

[3] = ATG_M_32_CIS: Attagene CIS-FACTORIAL HepG2 Assay for M32 Transcription Factor (Internal Marker) (AID 2282949); details: HepG2 Attagene cis-factorial M32 reporter, mRNA; actives raise or lower the signal;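 also: background control marker of the multiplexed CIS panel rather than a real target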
Method in brief: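 Fluorescent capillary electrophoresis peaks of HpaI-digested, FAM-labelled RT-PCR reporter products give the signal. Source: transiently transfected human liver HepG2 cells, 24 h after chemical dosing; bidirectional fitting against DMSO.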

[4] = ATG_M_06_CIS: Attagene CIS-FACTORIAL HepG2 Assay for M06 Transcription Factor (Internal Marker) (AID 2282950); details: HepG2 Attagene CIS-FACTORIAL M06 internal marker reporter; actives raise or lower the signal
Method in brief: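 HepG2 liver cells, 24 h exposure. Reporter transcripts from transfected cis-element constructs quantified by RT-PCR/capillary electrophoresis fluorescence. Bidirectional curve fit against DMSO.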

[5] = target: Hypoxia-inducible factor 1-alpha (Homo sapiens) (UniProt Q16665); experiment: ATG_HIF1a_CIS: Attagene CIS-FACTORIAL HepG2 Assay for human Hypoxia Inducible Factor 1 (HIF1A) (AID 2282951); details: HepG2 Attagene cis-factorial HIF1a reporter transcription; actives raise or lower the signal
Chain of Hypoxia-inducible factor 1-alpha (Homo sapiens) (Q16665 whole entry, looked up): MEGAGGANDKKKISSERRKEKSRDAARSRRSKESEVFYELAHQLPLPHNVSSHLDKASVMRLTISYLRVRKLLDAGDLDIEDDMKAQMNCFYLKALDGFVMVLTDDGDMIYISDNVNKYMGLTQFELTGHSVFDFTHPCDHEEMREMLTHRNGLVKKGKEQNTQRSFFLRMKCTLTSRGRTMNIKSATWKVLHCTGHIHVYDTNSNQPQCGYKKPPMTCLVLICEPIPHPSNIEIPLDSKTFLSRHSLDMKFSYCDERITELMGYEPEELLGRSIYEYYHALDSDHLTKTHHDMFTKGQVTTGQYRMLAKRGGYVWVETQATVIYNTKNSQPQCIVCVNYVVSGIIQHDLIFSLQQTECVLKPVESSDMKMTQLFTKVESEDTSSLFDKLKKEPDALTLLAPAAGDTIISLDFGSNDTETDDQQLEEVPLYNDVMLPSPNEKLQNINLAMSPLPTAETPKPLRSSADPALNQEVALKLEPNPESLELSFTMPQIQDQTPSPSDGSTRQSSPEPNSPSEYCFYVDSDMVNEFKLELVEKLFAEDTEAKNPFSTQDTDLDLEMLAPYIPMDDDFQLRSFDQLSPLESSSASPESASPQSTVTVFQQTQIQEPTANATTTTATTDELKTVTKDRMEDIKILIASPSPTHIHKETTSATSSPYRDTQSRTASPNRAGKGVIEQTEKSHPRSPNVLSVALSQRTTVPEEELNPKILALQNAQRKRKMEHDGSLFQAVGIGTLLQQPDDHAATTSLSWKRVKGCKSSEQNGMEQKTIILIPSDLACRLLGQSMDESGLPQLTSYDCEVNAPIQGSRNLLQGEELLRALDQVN
Method in brief: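 After 24 h chemical exposure of reporter-transfected HepG2 cells, reporter cDNA was PCR-amplified, labelled by 6-FAM primer extension (2 min 95 C, 20 s 68 C, 10 min 72 C), HpaI-cut (2 h, 37 C) and analysed by CE.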

[6] = target: Hepatocyte nuclear factor 6 (Homo sapiens) (UniProt Q9UBC0); experiment: ATG_HNF6_CIS: Attagene CIS-FACTORIAL HepG2 Assay for human Hepatocyte Nuclear Factor 6 (HNF6) (AID 2282952); details: HepG2 Attagene cis-factorial HNF6 reporter transcription; actives raise or lower the signal
Chain of Hepatocyte nuclear factor 6 (Homo sapiens) (Q9UBC0 whole entry, looked up): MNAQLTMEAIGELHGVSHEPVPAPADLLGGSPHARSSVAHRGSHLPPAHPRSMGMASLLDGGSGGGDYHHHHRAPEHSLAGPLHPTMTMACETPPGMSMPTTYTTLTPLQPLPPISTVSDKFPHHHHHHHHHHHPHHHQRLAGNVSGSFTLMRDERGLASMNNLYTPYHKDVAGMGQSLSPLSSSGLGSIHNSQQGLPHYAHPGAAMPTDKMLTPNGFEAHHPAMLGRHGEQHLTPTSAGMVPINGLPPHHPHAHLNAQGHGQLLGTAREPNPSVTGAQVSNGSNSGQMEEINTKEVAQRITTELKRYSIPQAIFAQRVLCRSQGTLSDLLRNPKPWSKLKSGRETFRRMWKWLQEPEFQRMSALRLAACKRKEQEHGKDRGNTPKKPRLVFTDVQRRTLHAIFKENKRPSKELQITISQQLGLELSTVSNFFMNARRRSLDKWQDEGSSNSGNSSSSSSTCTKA
Method in brief: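 Multiplexed mRNA reporter assay in transfected HepG2; 24 h dosing; RT-PCR plus capillary electrophoresis fluorescence; DMSO-referenced bidirectional curve fitting.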

[7] = target: Heat shock factor protein 1 (Homo sapiens) (UniProt Q00613); experiment: ATG_HSE_CIS: Attagene CIS-FACTORIAL HepG2 Assay for human Heat Shock Transcription Factor 1 (HSE) (AID 2282953); details: HepG2 HSE cis-reporter, Attagene RNA transcription; actives raise or lower the signal
Chain of Heat shock factor protein 1 (Homo sapiens) (Q00613 whole entry, looked up, the tested form may be a part): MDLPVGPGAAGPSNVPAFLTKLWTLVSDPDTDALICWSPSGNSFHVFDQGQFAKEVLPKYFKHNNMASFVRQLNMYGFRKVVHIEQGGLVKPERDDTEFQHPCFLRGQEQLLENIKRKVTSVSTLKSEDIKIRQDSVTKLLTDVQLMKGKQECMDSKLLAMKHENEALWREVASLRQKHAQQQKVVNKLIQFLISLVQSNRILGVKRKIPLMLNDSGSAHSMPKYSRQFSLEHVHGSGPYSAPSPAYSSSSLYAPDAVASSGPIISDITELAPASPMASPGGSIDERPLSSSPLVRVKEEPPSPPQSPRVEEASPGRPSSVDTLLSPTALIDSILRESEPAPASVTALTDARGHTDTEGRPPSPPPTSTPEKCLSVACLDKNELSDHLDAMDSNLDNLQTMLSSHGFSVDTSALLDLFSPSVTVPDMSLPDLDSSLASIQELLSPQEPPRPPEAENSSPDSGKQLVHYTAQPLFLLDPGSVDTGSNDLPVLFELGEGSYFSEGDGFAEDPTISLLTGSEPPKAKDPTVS
Method in brief: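 Endogenous transcription factor activity captured via cis-promoter reporter units transfected into HepG2; treatment lasted 24 h. Fluorescence intensity of reporter fragments analysed with bidirectional curve fitting, DMSO baseline.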

[8] = ATG_MRE_CIS: Attagene CIS-FACTORIAL HepG2 Assay for human Metal Responsive Element (MRE) (AID 2282954); details: HepG2 MRE cis-reporter transcription, Attagene multiplex; actives raise or lower the signal
Method in brief: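 HepG2 cells transiently transfected with cis-element-driven reporter units; mRNA measured 24 h after dosing. Reporter transcripts quantified by RT-PCR, FAM labelling, HpaI digestion and capillary electrophoresis; bidirectional fit versus DMSO.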

[9] = ATG_PBREM_CIS: Attagene CIS-FACTORIAL HepG2 Assay for human Phenobarbital-responsive Enhancer Module (PBREM) (AID 2282955); details: HepG2 PBREM cis-reporter, Attagene multiplexed transcription; actives raise or lower the signal
Method in brief: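 Measures endogenous factor action on a phenobarbital-responsive enhancer module. HepG2 transiently carrying cis reporters, 24 h treatment, mRNA read-out by RT-PCR plus capillary electrophoresis.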

[10] = target: Paired box protein Pax-6 (Homo sapiens) (UniProt P26367); experiment: ATG_Pax6_CIS: Attagene CIS-FACTORIAL HepG2 Assay for human Paired Box 6 (PAX6) (AID 2282956); details: HepG2 CIS-FACTORIAL PAX6 reporter transcription, RNA readout; actives raise or lower the signal
Chain of Paired box protein Pax-6 (Homo sapiens) (P26367 whole entry, looked up): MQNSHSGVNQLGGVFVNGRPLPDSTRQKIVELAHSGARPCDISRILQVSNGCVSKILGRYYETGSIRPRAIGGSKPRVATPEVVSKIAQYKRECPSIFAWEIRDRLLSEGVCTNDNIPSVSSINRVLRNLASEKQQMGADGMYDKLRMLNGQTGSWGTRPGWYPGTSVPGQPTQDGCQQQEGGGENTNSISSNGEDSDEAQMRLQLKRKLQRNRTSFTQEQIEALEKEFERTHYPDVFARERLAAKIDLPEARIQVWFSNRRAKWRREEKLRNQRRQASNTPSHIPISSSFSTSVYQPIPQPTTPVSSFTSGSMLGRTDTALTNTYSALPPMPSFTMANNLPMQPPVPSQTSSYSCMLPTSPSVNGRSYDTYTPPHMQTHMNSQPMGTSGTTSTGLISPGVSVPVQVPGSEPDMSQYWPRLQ
Method in brief: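 Multiplexed cis-reporter HepG2 system; 24 h treatment; reporter mRNA read by RT-PCR/CE fluorescence; bidirectional fit vs DMSO.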

[11] = ATG_PXRE_CIS: Attagene CIS-FACTORIAL HepG2 Assay for human Pregnane X Receptor Element (PXRE) (AID 2282957); details: HepG2 Attagene CIS-FACTORIAL PXRE reporter, mRNA; actives raise or lower the signal
Method in brief: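 Cells: HepG2, transiently transfected reporter units under cis promoter control. Exposure: 24 h. Detection: reporter mRNA via RT-PCR/CE fluorescence; bidirectional fitting, DMSO-referenced.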

[12] = ATG_RORE_CIS: Attagene CIS-FACTORIAL HepG2 Assay for human RAR-related Orphan Receptor Element (RORE) (AID 2282959); details: HepG2 Attagene cis-factorial RORE reporter, mRNA; actives raise or lower the signal
Method in brief: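 A 24-hour exposure of transfected HepG2 hepatoma cells precedes RNA isolation and reporter RT-PCR. Labeled products are digested with HpaI and resolved by capillary electrophoresis, with gain or loss of signal scored relative to DMSO.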

[13] = ATG_Sox_CIS: Attagene CIS-FACTORIAL HepG2 Assay for human SRY-box transcription factor (SOX) (AID 2282960); details: HepG2 Attagene cis-factorial SOX reporter, mRNA; actives raise or lower the signal
Method in brief: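 HepG2, cis reporter units, 24 h exposure. Reporter mRNA: RT-PCR → FAM labelling → HpaI → CE fluorescence. Bidirectional fit vs DMSO.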

[14] = target: Transcription factor Sp1 (Homo sapiens) (UniProt P08047); experiment: ATG_Sp1_CIS: Attagene CIS-FACTORIAL HepG2 Assay for human Specificity Protein 1 (Sp1) (AID 2282961); details: HepG2 Sp1 cis-reporter transcription, actives raise or lower the signal
Chain of Transcription factor Sp1 (Homo sapiens) (P08047 whole entry, looked up, the tested form may be a part): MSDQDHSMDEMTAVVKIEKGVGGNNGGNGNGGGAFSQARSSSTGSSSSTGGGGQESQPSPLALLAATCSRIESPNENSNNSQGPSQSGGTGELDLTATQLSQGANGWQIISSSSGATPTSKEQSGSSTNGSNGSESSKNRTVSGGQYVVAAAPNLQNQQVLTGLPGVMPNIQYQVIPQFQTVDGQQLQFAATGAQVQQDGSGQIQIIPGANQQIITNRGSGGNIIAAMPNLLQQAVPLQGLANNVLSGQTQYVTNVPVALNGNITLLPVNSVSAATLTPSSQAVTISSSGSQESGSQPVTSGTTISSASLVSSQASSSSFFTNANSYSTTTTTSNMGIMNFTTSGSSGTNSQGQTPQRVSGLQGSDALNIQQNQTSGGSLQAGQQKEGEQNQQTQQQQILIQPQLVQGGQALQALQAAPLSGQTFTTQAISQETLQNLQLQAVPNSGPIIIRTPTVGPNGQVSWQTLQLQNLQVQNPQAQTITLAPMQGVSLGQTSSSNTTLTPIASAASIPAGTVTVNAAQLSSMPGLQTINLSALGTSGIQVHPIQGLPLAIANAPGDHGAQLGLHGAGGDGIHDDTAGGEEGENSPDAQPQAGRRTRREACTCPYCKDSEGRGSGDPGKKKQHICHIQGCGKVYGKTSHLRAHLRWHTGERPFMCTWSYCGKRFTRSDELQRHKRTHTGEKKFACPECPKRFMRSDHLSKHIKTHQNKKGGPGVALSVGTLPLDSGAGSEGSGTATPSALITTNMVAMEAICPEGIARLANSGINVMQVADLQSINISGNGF
Method in brief: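 Liver-derived HepG2 cells, cis-element reporter library, 24 h treatment; RNA isolated, cDNA amplified with reporter-specific primers, FAM-labeled fragments sized on capillary analyzer. DMSO baseline, bidirectional curve fit.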

[15] = ATG_SREBP_CIS: Attagene CIS-FACTORIAL HepG2 Assay for human Sterol Regulatory Element Binding (SREBP) (AID 2282962); details: HepG2 Attagene cis-factorial SREBP reporter, mRNA; actives raise or lower the signal
Method in brief: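 mRNA induction of transfected cis-promoter reporters in HepG2 cells, 24 h post-dose. Detection: RT-PCR with 6-FAM-labelled products, HpaI digest, capillary electrophoresis. DMSO served as negative control and baseline.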

[16] = target: Signal transducer and activator of transcription 3 (Homo sapiens) (UniProt P40763); experiment: ATG_STAT3_CIS: Attagene CIS-FACTORIAL HepG2 Assay for human Signal Transducer and Activator of Transcription 3 (STAT3) (AID 2282963); details: HepG2, Attagene cis-factorial STAT3 reporter transcription; actives raise or lower the signal
Chain of Signal transducer and activator of transcription 3 (Homo sapiens) (P40763 whole entry, looked up): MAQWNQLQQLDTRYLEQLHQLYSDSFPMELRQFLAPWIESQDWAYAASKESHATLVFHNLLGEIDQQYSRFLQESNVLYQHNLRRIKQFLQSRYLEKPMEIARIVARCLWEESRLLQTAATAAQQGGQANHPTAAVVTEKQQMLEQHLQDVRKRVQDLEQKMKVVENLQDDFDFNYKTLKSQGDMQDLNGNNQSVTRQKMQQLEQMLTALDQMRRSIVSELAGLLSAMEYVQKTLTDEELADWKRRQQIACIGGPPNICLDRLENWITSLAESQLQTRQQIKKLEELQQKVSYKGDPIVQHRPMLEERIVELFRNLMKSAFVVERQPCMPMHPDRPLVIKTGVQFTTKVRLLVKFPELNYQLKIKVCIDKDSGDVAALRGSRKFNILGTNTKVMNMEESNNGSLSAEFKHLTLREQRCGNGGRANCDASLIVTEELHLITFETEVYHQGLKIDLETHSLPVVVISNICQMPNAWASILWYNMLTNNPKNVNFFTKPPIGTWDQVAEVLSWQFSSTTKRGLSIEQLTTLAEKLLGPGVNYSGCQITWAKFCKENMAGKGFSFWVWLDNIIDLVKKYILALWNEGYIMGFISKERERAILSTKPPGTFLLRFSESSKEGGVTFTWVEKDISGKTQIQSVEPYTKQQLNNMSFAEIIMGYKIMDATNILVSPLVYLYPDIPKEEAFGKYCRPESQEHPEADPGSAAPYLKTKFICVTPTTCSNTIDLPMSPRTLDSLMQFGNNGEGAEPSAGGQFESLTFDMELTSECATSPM
Method in brief: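 HepG2 cells transiently transfected with multiple cis-element-driven reporter units report endogenous transcription factor activity. After 24 h compound exposure, reporter mRNA is measured by RT-PCR, 6-FAM labelling, HpaI digestion and capillary electrophoresis. Fitted bidirectionally versus DMSO.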

[17] = ATG_TA_CIS: Attagene CIS-FACTORIAL HepG2 Assay for human TA Basal Promoter (AID 2282964); details: HepG2 Attagene CIS-factorial TA basal promoter reporter; actives raise or lower the signal
Method in brief: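 Fluorescence from labelled RT-PCR reporter fragments, separated by capillary electrophoresis, gives the signal. Cells: HepG2 transiently carrying multiple reporter units, 24 h chemical dosing. Gain or loss relative to DMSO.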

[18] = ATG_TCF_b_cat_CIS: Attagene CIS-FACTORIAL HepG2 Assay for human T-Cell-Factor with beta-catenin (TCF/b-cat) (AID 2282965); details: HepG2 TCF/beta-catenin cis-reporter transcription, actives raise or lower the signal
Method in brief: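 Cells of the HepG2 line carry transiently transfected reporter units whose promoters respond to endogenous factors. Twenty-four hours post-dosing, reporter mRNA induction is measured by fluorescent RT-PCR and capillary electrophoresis, with DMSO as baseline.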

[19] = ATG_TAL_CIS: Attagene CIS-FACTORIAL HepG2 Assay for human TAL Basal Promoter (AID 2282966); details: HepG2 Attagene cis-factorial TAL promoter reporter; actives raise or lower the signal;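 also: background control endpoint measuring basal TAL promoter reporter mRNA not a specific factor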
Method in brief: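 RT-PCR plus capillary electrophoresis quantifies reporter mRNA induction in transiently transfected HepG2 cells after 24 h chemical treatment. DMSO serves as negative control and baseline for bidirectional fitting.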

[20] = ATG_PPRE_CIS: Attagene CIS-FACTORIAL HepG2 Assay for human Peroxisome Proliferator-activated Response Element (PPRE) (AID 2282958); details: HepG2 PPRE cis-element reporter, Attagene transcription factor profiling; actives raise or lower the signal
Method in brief: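 PPRE activity in HepG2: transient cis-reporter transfection, 24 h compound incubation, reporter mRNA by RT-PCR and CE fluorescence; gain/loss fitted against DMSO.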

Measured: AC50

Fc1ccc(C2(Cn3cncn3)OC2c2ccccc2Cl)cc1 (configuration not stated)
active: [11] 3.04 µM | [15] 27.3 µM
not listed: [20]
inactive: all other assays above

CC(=[OH+])/C=C(/C)[O-].CC(=[OH+])/C=C(/C)[O-].CC(=[OH+])/C=C(/C)[O-].[Al]
not listed: [9]
inactive: all other assays above

C[C@@H](Oc1ccc(Cl)cc1Cl)C(=O)O
not listed: [9] | [19] | [20]
inactive: all other assays above

CCOP(=S)(OCC)SCCS(=O)(=O)CC
active: [11] 11.5 µM
not listed: [9]
inactive: all other assays above

O=P(O)(O)CN(CP(=O)(O)O)CP(=O)(O)O
not listed: [9]
inactive: all other assays above

O=C(Cl)c1ccc(Cl)cc1
not listed: [9]
inactive: all other assays above

Nc1ccc(Cl)cc1C(=O)c1ccccc1
active: [8] 25.6 µM | [10] 29.6 µM | [11] 6.6 µM | [12] 15 µM | [17] 21.8 µM | [18] 39.6 µM
not listed: [9] | [19]
inactive: all other assays above

Oc1c(I)cc(I)cc1I
inactive: [1] | [3] | [4] | [6] | [11] | [14] | [15] | [16]
active: [2] 100 µM | [5] 41.9 µM | [7] 125 µM | [8] 100 µM | [10] 77.1 µM | [20] 64.2 µM | [12] 31.1 µM | [13] 160 µM | [17] 55.8 µM | [18] 25.9 µM | [19] 76.1 µM

O=C(OC1CCCCC1)c1ccccc1C(=O)OC1CCCCC1
active: [5] 11.2 µM | [8] 23.5 µM | [11] 0.58 µM | [12] 8.39 µM | [17] 29.1 µM
not listed: [19] | [20]
inactive: all other assays above

Cc1cc(=O)[nH]o1
active: [11] 42.8 µM
not listed: [9]
inactive: all other assays above

N#CCc1ccc(Cl)cc1
active: [11] 48.5 µM
not listed: [9]
inactive: all other assays above

CCCCC(CC)CO[N+](=O)[O-] (configuration not stated)
active: [5] 4.37 µM | [6] 151 µM | [12] 99.5 µM
not listed: [9]
inactive: all other assays above

CC(C)CCCCCCOC(=O)c1ccccc1C(=O)OCCCCCCC(C)C
active: [11] 1.39 µM
not listed: [12] | [20]
inactive: all other assays above
